ERK AVP block – blocks ERK signaling stimulated by vasopressin; AID 995; HEK293-V1b, vasopressin-stimulated pERK AlphaScreen; actives 0.99% (n = 72,000); Potency, µM (doses to about 57.5 µM), without a hit: at the top dose activity, negative = inhibition, usual class: inhibitors; further: potency means the concentration at half of the fitted maximal effect; on the % scale 0 is the no-effect control and ±100 the full control effect; nearly all actives have a fitted effect of over 55% in size
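HEK293 cells stably expressing V1b receptor, preincubated 30 min at 37 °C with compound, then stimulated 5 min with 25 nM vasopressin. Phospho-ERK by AlphaScreen SureFire after 5 h RT; normalized to DMSO and vasopressin; AC50 by Hill fit.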
DNA Pol III inh – inhibitors of bacterial DNA polymerase III holoenzyme | reconstituted DNA polymerase III holoenzyme replication, biochemical | Potency, µM (doses to about 57.1 µM), without a hit: at the highest dose activity change, negative = inhibition | actives 0.25% (n = 71,000) | AID 603; further: potency means the concentration at half of the fitted maximal effect; on the % scale 0 is the no-effect control and ±100 the full control effect
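Reconstituted *E. coli* holoenzyme (0.35 nM Pol III, 1 nM beta, 154 nM SSB, 2 nM primase) was preincubated with compound for 15 min at RT. Synthesis on 1.4 nM ssM13Gori ran 35 min, then was stopped with PicoGreen/EDTA and read as dsDNA fluorescence.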
BRCT PPI green – BRCA1 BRCT-phosphoprotein interaction inhibition; BRCA1 BRCT-phosphopeptide binding, green fluorescence polarization; P38398; actives 0.05% (n = 75,000); Potency, µM (series often up to 76.9 µM), inactives show top-dose activity change, negative = inhibition, actives largely listed as inhibitors; AID 875;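 further: potency means the concentration at half of the fitted maximal effect; plate controls were peptide without protein for full effect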
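Fluorescence polarization: His-tagged BRCT (~35 kDa BRCA1 C-terminus, 250 nM) bound to 100 nM fluorescein-labeled phosphorylated 10-aa BACH1 peptide, pH 7.3 phosphate buffer with DTT and Tween 20. Compounds incubated 12 min at room temperature; inhibition read as lowered polarization.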
TsaE inh – displaces an ADP probe from E. coli YjeE (TsaE). purified YjeE enzyme, qHTS inhibition assay. Potency, µM. actives 0.05% (n = 71,000)
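Fluorescence polarization of a BODIPY Texas Red–ADP probe (2 uM) bound to purified YjeE (10 uM) was read after 15 min room-temperature incubation with compounds. Loss of polarization marks inhibitors; ADP serves as titrated control.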
USP2a inh – USP2a (human) protease inhibition. USP2a enzymatic assay, qHTS inhibition. Potency, µM (series often up to 38.3 µM), for the others: at the top dose activity change, negative = inhibition, hits mostly inhibitors. actives 0.1% (n = 60,000). AID 927; further: potency means the concentration at half of the fitted maximal effect; nearly all actives have a fitted effect of over 60% in size
Target sequence (O75604 whole entry, looked up): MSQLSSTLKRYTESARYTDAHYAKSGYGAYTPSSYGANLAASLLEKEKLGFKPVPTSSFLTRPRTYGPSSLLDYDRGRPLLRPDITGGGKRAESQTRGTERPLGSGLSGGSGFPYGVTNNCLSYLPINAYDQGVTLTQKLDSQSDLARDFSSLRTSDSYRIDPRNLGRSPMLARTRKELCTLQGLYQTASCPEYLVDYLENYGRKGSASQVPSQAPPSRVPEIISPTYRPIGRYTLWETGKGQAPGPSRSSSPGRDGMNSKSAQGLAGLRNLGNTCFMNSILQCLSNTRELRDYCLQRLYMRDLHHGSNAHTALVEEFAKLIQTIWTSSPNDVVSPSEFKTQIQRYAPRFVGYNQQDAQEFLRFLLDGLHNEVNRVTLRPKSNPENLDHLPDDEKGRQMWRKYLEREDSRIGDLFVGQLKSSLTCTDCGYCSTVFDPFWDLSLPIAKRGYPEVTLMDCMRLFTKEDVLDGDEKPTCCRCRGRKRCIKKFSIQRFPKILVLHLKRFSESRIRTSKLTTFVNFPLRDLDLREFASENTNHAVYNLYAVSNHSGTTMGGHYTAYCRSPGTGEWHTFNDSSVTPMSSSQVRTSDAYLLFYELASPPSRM
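Coupled readout: USP2-cleaved Ub-PLA2 (20nM final) turns over NBD C6-HPC (20uM final), Ex 460nm/Em 535nm after 2.5 h, time-zero read flagging artifacts. Enzyme (20nM final, pH 8.0 Tris) given 30 min RT with compound first; NEM defines full inhibition.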
BRCT PPI red – inhibitors of human BRCA1 BRCT-phosphoprotein interaction (red fluorophore) | AID 892 | BRCT-phosphopeptide binding, red fluorescence polarization | Potency, µM (titrated, usually from 76.9 µM), for the others: at the highest dose activity change, negative = inhibition, usual class: inhibitors | actives 0.03% (n = 75,000); further: on the % scale 0 is the no-effect control and ±100 the full control effect
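Fluorescence polarization: 100 nM His-tagged BRCA1 BRCT with 100 nM TAMRA-labelled phospho-BACH1 decapeptide, phosphate buffer pH 7.3 with 150 mM NaCl, DTT, 0.01% Tween 20; 12 min RT. Binding inhibition seen as FP decrease.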
* = called active by the depositor; i = inactive; ? = inconclusive; . = not tested or not shown; [ ] = dose if it differs, or a comment. Most compounds without a hit are left out; they make up all but 1.3% or so of the library. The call rests on the fitted dose curve; in most records, active means well fitted curve in the direction sought with a large enough effect; inconclusive means small, poorly fitted or top-dose-only effect, or another doubt; inactive means no such curve, though single readings can be large; an effect the other way counts as inactive or inconclusive.

SMILES	ERK AVP block	DNA Pol III inh	BRCT PPI green	TsaE inh	USP2a inh	BRCT PPI red
O=S(=O)(c1ccc(SCCO)nc1)N1CCCC1	-15%	-3%	-1%	i	2%	-1%
O=C1N=C(N2CCOCC2)S/C1=C1\C(=O)N(Cc2ccccc2)c2ccc(Br)cc21	-1%	-2%	-1%	i	5%	0%
Cn1cc(C2=C(c3cn(CCCSC(=N)N)c4ccccc34)C(=O)NC2=O)c2ccccc21	2µM*	.	5%	.	.	2%
O=[N+]([O-])c1ccc2c(N=Nc3ccc4ccccc4c3O)c(O)cc(S(=O)(=O)O)c2c1	-20%[11.5 µM]	-19%[11.4 µM]	-2%[15.4 µM]	7.9µM*	.	-3%[15.4 µM]
O=C1C=CC2=C3c4cc(O)c(O)cc4CC3(O)COC2=C1O (centres undefined)	?	.	-24%	.	10µM*	-19%
N#CC1=C(N)N(c2ccccc2)C2=C(C(=O)CCC2)C1c1ccsc1 (centres undefined)	?	0%	0%	i	8%	0%
O=C(NCCN1CCCC1)c1ccc(-n2c(=O)c(=O)[nH]c3ccccc32)cc1	.	.	-2%	.	.	-1%
CC(C)c1nc2oc3c(N4CCNCC4)ncnc3c2c2c1CCC2	-6%	0%	2%	i	-7%	-1%
Cc1ccc(C#N)cc1	6%	1%	-1%	i	.	1%
CCCOC(=O)c1ccc(OCC(O)Cn2c(C)nc3ccccc32)cc1 (centres undefined)	13µM*	2%	-1%	i	.	1%
COc1ccc(N2CCn3c2nc2c3c(=O)n(CCc3ccccc3)c(=O)n2C)c(OC)c1	-9%	-3%	-1%	i	6%	-1%
O=C(Nc1ccccc1N1CCOCC1)c1ccc(Br)o1	-4%	-1%	-1%	i	3%	1%
O=C(Nc1ccc(-c2cn3ccsc3n2)cc1)c1ccc(F)c(S(=O)(=O)N2CCOCC2)c1	13µM*	3%	1%	i	31%	0%
CCN(c1cccc(C)c1)S(=O)(=O)c1ccc(O)c(C(=O)O)c1	.	.	-1%	.	.	-1%
c1csc(CNc2ncncc2-c2ccoc2)c1	-23%	-4%	-1%	i	59%	0%
O=C(CSc1nc2ccccc2[nH]1)N1CCN(c2ccc(F)cc2)CC1	25µM*	-3%	0%	i	6%	0%
C=C(CO)C1Cc2c(ccc3c2OC2COc4cc(OC)c(OC)cc4C2C3=O)O1 (centres undefined)	?	.	-1%	.	.	-1%
CO/N=C(\C(=O)N[C@@H]1C(=O)N2C(C(=O)O)=C(CSc3nc(=O)c(O)nn3C)CS[C@@H]12)c1csc(N)n1	2%	40µM*	-1%	i	-5%	1%
O=C1C2=CC[C@@H]3C(=O)N(c4ccc(F)cc4F)C(=O)[C@H]3[C@H]2[C@H](O)[C@H]2O[C@H]12	7%[11.5 µM]	.	-5%[15.4 µM]	.	.	-2%[15.4 µM]
CC[C@H](C)[C@@H]1O[C@]2(CC[C@@H]1C)C[C@H]1C[C@H](CC=C(C)[C@@H](O[C@H]3C[C@H](OC)[C@H](O[C@H]4C[C@H](OC)[C@H](O)[C@H](C)O4)[C@H](C)O3)[C@@H](C)C=CC=C3CO[C@@H]4[C@@H](O)C(C)=C[C@H](C(=O)O1)[C@@]34O)O2	-22%	4%	-1%	i	22%	-2%
Cc1noc(C)c1-c1cncnc1NCc1cccnc1	15%	-5%	0%	i	-15%	1%
C=C(C)CN(CC#N)CC(=C)C	19%[11.5 µM]	-3%[11.4 µM]	0%[15.4 µM]	i	.	0%[15.4 µM]
COc1ccc(-c2n[nH]c(C)c2-c2ccc(Cl)cc2)c(O)c1OC	25µM*	-7%	-2%	i	10%	-3%
O=S(=O)(O)c1ccc2c(N=Nc3cccc4ccccc34)c(O)c(S(=O)(=O)O)cc2c1	-23%[11.5 µM]	-9%[11.4 µM]	-25%[15.4 µM]	i	.	-18%[15.4 µM]
Brc1ccccc1-c1nnc(COc2ncnc3c2cnn3-c2ccccc2)o1	32µM*	1%	2%	i	25%	0%
SMILES	ERK AVP block	DNA Pol III inh	BRCT PPI green	TsaE inh	USP2a inh	BRCT PPI red
CCCCCCCCCCCCC/C=C\[C@H](O)[C@H](N)CO	.	-6%	.	i	.	.
Oc1ccc([C@@H]2CNCc3sccc32)cc1O	?	-3%	-2%	i	-3%	1%
CCc1nc(C)c(C#N)c2cc(OC)c(OC)cc12	25µM*	-3%	-1%	i	4%	-1%
CCOC(=O)c1c(C2COc3ccccc3O2)csc1N (centres undefined)	32µM*	-4%	1%	i	-24%	0%
CCOC(=O)N1CCC(NC(=O)c2cc3c(-c4ccccc4F)nn(C)c3s2)CC1	5µM*	0%	2%	i	.	-1%
Cc1nnc(SCC(=O)c2c(N)n(C)c(=O)n(C)c2=O)n1Cc1ccccc1	?	-8%	0%	i	1%	-1%
O=NC1=C(c2c(O)[nH]c3ccccc23)CCCC1	17%	-6%	0%	i	4%	-1%
O=C1c2ccccc2C(Nc2ccc3c(c2)OCO3)N1Cc1ccco1 (centres undefined)	25µM*	2%	-1%	i	.	0%
N#C/C(=C1\CCCN1)c1ccc2ccccc2n1	16µM*	-2%	-2%	i	5%	-1%
COC(=O)[C@H](C)NC(=O)Nc1ccc(Oc2ccccc2)cc1	25µM*	2%	-2%	i	-10%	-2%
c1cc2c(cc1-c1cnc3n1CCC3)OCCO2	16µM*	?	-4%	i	-5%	0%
COc1cccc(-c2cncnc2NCc2cnc(C)cn2)c1	-8%	-2%	-2%	i	-1%	0%
CC(C)(C)C(=O)COC(=O)c1cccc(NC(=O)c2ccco2)c1	9%	-2%	-5%	i	28%	1%
CCOC(=O)c1ccc(NC(=O)c2cc3ccccc3o2)cc1	32µM*	3%	0%	i	13%	1%
CC1Cc2ccccc2N1S(=O)(=O)c1cccc2nsnc12 (centres undefined)	16µM*	2%	-9%	i	7%	0%
C[C@@H](CN1CCC(Cc2ccccc2)CC1)[C@H](O)c1ccc(O)cc1	?	13%	-2%	i	3%	1%
Cc1noc(C)c1CSc1nc2[nH]ncc2c(=O)n1-c1ccccc1	13µM*	-2%	13%	i	13%	0%
CC1CCCCN1Cc1nc2c(c(=O)n(C)c(=O)n2C)n1Cc1c(F)cccc1Cl (centres undefined)	.	i	0.63µM*	79µM*	.	?
COc1ccccc1C(=O)NCc1ccncc1	-7%	-11%	0%	i	-7%	1%
Cc1nc2cnc(N(C)C)nc2n(C2CC2)c1=O	?	-11%	0%	i	-15%	-3%
Clc1ccc(OCc2nnc(SCc3nc4ccccc4[nH]3)n2Cc2ccco2)cc1	20µM*	3%	10%	i	58%	-1%
